Results: PubChem BioAssay (NCI)
Compounds without any hit were thinned out: in the full panel of roughly 79,000, 15% have a hit. Unmarked numbers belong to inactive results. The source made the active and inactive calls. Cut-off read from the data, not from the text of the source: active = growth inhibition above about 70%; inactive = the rest.

Test: NCI Yeast Anticancer Drug Screen. Data for the rad50 strain (AID 155);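 note: 0% = growth of vehicle-only cultures of the same strain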
Details: S. cerevisiae rad50 strain growth inhibition, active compounds read high
Experimental: Growth inhibition of yeast strains with defined genetic alterations is measured as a screen for potential anti-cancer activity. Selected strains with alterations in DNA damage repair or cell cycle control were exposed to compounds and growth inhibition was measured relative to vehicle treated controls. The strain used in this assay is rad50

[1] = at 5.0 µM (retest, dose inferred, filed as 0.5)
[2] = at 50.0 µM (retest, dose inferred, filed as 5.0)

Row | SMILES | growth inhibition (at 1.2 µM) | growth inhibition (at 3.7 µM) | growth inhibition [1] | growth inhibition (at 11.0 µM) | growth inhibition (at 33.0 µM) | growth inhibition [2] | growth inhibition (at 50.0 µM) | growth inhibition (at 100.0 µM)
1 | COc1ccc(SCc2cc(OC)ccc2OC)cc1 | 0% | 1% | -8% | 2% | 2% | 66% | 60.5% | 3%
2 | Nc1nc(N)c2cc(Sc3ccc4ccccc4c3)ccc2n1 | -8% | 43% | 55% | 90% (active) | 95% (active) | 98% (active) | 88.1% (active) | 92% (active)
3 | CN(C)Cc1cccc(CN(C)C)[c]1[Sn]([Br])([c]1ccccc1)[c]1ccccc1 | 30% | 62% | 44% | 69% | 82% (active) | 94% (active) | 81.8% (active) | 97% (active)
4 | N#C/C(=C1C=C(Br)/C(=N\O)C=C\1Cl)c1cccc2ccccc12 | 28% | 44% | 99% (active) | 91% (active) | 87% (active) | 98% (active) | 89.2% (active) | 94% (active)
5 | N#Cc1sc2c(c1OC(=O)c1ccco1)c(=O)n(-c1ccccc1)c(=S)n2-c1ccccc1 | 0% | 2% | 3% | 1% | 0% | 94% (active) | 94.6% (active) | -1%
